Here are results for 7 sequences from article PMC7862700, “An all-to-all approach to the identification of sequence-specific readers for epigenetic DNA modifications on cytosine”.

Holding throughout (test): DAPPL (digital affinity profiling via proximity ligation, sequencing); 10 mM Tris-HCl pH 7.5, 50 mM NaCl, 1 mM DTT, 4% glycerol, room temperature, 30 min; GST-TFs on glutathione beads, 16-mer random dsDNA library, 0.1% formaldehyde crosslink after washing; high values mean tight binding
Conditions in all cases: protein: recombinant; tags: N-terminal GST; dsDNA, one strand shown

One assay has as its target T1, FLI1 (Homo sapiens, UniProt Q01543 1-452).
T1 sequence: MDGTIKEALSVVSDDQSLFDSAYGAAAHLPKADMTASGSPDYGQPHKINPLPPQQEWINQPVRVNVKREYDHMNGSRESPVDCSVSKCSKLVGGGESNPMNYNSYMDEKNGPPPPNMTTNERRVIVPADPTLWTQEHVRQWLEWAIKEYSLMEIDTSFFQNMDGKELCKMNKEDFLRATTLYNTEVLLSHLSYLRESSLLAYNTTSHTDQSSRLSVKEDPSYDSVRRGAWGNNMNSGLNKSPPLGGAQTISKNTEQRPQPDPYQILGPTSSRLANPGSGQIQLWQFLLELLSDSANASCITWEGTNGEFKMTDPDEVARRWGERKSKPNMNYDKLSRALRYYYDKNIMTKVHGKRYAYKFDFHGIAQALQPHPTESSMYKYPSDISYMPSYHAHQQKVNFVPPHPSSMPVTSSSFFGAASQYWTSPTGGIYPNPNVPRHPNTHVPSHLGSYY
The method, boiled down:
(§1)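 Human transcription factors were made in yeast as GST fusions, captured on glutathione beads and barcoded with DNA. With a tag-only sample included, the pool was incubated with 200 nmole of a random double-stranded 16-mer DNA library in Tris/NaCl/DTT/glycerol buffer at room temperature for 30 min, then crosslinked with 0.1% formaldehyde after washing, ligated by proximity, amplified and sequenced. For binding signal, each hexamer's read frequency for a factor is divided by its frequency for the tag-only sample.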

The next assay has as its target T2, ELK1 (Homo sapiens, UniProt P19419 1-428).
T2 sequence: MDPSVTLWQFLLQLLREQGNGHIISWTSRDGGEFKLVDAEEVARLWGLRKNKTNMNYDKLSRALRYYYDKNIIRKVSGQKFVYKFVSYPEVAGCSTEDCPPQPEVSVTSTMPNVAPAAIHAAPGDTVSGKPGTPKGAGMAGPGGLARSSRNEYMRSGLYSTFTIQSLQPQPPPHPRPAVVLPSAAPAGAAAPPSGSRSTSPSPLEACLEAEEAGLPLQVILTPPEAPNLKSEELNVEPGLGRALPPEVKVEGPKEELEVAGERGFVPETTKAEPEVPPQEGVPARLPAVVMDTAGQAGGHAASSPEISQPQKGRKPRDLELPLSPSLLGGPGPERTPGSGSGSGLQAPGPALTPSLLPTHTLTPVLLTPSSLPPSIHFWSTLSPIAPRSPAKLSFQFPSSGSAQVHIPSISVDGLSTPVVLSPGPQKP
The method, boiled down:
as §1

A further assay concerns the target T3, GABPA (Homo sapiens, UniProt Q06546 1-454).
T3 sequence: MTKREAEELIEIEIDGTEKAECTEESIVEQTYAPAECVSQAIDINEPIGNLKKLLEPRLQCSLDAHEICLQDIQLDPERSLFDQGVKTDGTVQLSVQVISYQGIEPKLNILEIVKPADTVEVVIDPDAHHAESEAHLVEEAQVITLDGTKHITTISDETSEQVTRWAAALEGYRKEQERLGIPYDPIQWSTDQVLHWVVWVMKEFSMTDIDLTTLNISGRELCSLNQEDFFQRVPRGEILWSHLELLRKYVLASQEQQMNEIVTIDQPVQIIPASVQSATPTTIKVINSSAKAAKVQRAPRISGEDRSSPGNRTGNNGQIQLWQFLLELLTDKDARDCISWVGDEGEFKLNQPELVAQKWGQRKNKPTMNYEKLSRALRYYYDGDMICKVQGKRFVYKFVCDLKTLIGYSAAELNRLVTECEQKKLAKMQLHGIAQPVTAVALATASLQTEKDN
The method, boiled down:
as §1

The target in a further assay is T4, ERG (Homo sapiens, UniProt P11308 1-479).
T4 sequence: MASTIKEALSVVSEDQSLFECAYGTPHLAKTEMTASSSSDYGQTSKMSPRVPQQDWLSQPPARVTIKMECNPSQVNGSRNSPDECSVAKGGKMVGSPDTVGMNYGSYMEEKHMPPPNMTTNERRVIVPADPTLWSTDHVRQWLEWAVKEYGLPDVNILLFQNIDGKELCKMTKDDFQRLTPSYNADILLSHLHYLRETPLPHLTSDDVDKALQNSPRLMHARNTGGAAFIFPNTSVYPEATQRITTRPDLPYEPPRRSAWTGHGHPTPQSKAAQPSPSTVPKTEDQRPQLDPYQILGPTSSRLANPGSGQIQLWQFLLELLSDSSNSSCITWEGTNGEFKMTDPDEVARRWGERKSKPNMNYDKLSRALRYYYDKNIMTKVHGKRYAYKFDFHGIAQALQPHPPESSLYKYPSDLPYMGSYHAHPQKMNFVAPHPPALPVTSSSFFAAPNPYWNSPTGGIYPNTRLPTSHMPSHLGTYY
The method, boiled down:
as §1

The target in a further assay is ELF1 (Homo sapiens, UniProt P32519 1-619). The method, boiled down: as §1
The next assay addresses T5, EHF (Homo sapiens, UniProt Q9NZC4 1-300).
T5 sequence: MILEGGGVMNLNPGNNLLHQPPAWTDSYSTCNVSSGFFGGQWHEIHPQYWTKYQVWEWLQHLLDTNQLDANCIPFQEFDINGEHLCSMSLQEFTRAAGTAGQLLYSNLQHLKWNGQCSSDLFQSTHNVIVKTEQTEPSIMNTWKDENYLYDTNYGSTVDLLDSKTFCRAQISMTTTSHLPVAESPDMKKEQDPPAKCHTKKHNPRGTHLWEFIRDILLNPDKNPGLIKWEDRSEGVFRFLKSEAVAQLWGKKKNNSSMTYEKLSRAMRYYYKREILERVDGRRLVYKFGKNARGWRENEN
The method, boiled down:
as §1

In another assay the target is SPI1 (Homo sapiens, UniProt P17947 1-270). The essentials:
as §1

The next assay deals with SPIB (Homo sapiens, UniProt Q01892 1-262). The method, boiled down: as §1
The target of the next assay is T6, ELK3 (Homo sapiens, UniProt P41970 1-407).
T6 sequence: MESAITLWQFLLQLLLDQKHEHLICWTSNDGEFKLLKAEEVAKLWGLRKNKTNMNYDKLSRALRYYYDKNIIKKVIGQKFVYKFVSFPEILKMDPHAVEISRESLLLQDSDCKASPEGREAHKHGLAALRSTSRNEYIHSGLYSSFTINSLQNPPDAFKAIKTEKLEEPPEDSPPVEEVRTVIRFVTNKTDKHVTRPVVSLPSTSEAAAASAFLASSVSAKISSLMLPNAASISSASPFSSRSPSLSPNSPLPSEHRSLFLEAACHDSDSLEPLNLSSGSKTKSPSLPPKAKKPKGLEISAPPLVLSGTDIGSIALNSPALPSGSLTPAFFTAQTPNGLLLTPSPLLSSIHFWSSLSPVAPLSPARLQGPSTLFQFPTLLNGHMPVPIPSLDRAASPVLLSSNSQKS
The essentials:
as §1

Sequence of ELF1 (P32519 whole entry): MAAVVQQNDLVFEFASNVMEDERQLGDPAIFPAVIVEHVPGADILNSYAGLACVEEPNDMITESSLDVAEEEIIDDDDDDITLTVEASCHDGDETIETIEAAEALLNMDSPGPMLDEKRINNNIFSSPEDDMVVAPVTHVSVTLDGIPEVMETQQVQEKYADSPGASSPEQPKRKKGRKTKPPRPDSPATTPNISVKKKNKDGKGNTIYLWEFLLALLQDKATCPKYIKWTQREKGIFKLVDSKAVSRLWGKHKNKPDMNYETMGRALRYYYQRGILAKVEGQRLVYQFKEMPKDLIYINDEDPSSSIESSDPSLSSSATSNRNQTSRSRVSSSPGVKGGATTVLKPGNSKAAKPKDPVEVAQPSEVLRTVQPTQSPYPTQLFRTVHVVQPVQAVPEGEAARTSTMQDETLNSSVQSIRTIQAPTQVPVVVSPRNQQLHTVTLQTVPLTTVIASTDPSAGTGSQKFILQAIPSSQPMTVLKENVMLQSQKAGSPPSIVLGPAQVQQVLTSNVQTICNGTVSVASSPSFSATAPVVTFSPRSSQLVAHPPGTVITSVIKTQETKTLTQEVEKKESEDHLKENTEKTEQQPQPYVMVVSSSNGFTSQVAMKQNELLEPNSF
Sequence of SPIB (Q01892 whole entry): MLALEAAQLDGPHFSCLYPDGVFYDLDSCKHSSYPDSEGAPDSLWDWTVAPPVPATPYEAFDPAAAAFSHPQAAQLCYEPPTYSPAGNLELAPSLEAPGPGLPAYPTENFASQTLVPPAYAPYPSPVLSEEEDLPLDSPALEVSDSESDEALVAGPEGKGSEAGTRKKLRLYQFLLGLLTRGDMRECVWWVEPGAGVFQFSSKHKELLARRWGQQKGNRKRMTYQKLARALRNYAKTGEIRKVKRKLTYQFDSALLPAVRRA

As for TGTCCC, the binding signal in the assay with FLI1 was 1.27 fold enrichment (6-mer frequency, TF over GST control); with ELK1, 1.35 fold enrichment (6-mer frequency, TF over GST control); with GABPA it was 1.33 fold enrichment (6-mer frequency, TF over GST control); with ERG, 1.38 fold enrichment (6-mer frequency, TF over GST control); in the assay with ELF1, 1.28 fold enrichment (6-mer frequency, TF over GST control); in the assay with EHF, 1.32 fold enrichment (6-mer frequency, TF over GST control). In addition, the binding signal is 1.22 fold enrichment (6-mer frequency, TF over GST control) in the assay with SPI1; 1.36 fold enrichment (6-mer frequency, TF over GST control) with SPIB; 1.47 fold enrichment (6-mer frequency, TF over GST control) with ELK3.

As for TGCTAC, the binding signal with FLI1 is 1.35 fold enrichment (6-mer frequency, TF over GST control); in the assay with ELK1, 1.26 fold enrichment (6-mer frequency, TF over GST control); in the assay with GABPA, 1.24 fold enrichment (6-mer frequency, TF over GST control); in the assay with ERG it was 1.27 fold enrichment (6-mer frequency, TF over GST control); with ELF1, 1.25 fold enrichment (6-mer frequency, TF over GST control); with EHF, 1.23 fold enrichment (6-mer frequency, TF over GST control). The binding signal with SPI1 was 1.29 fold enrichment (6-mer frequency, TF over GST control); with SPIB it was 1.25 fold enrichment (6-mer frequency, TF over GST control); with ELK3, 1.26 fold enrichment (6-mer frequency, TF over GST control).

Turning to TACCGG, the binding signal is 1.52 fold enrichment (6-mer frequency, TF over GST control) in the assay with FLI1; 1.55 fold enrichment (6-mer frequency, TF over GST control) in the assay with ELK1; 1.52 fold enrichment (6-mer frequency, TF over GST control) with GABPA; 1.77 fold enrichment (6-mer frequency, TF over GST control) in the assay with ERG; 1.53 fold enrichment (6-mer frequency, TF over GST control) in the assay with ELF1; 1.67 fold enrichment (6-mer frequency, TF over GST control) with EHF. Also, the binding signal was 1.43 fold enrichment (6-mer frequency, TF over GST control) in the assay with SPI1; 1.61 fold enrichment (6-mer frequency, TF over GST control) in the assay with SPIB; 1.56 fold enrichment (6-mer frequency, TF over GST control) with ELK3.

Turning to CTGGCA, the binding signal is 1.33 fold enrichment (6-mer frequency, TF over GST control) in the assay with FLI1; 1.28 fold enrichment (6-mer frequency, TF over GST control) with ELK1; 1.39 fold enrichment (6-mer frequency, TF over GST control) with GABPA; 1.2 fold enrichment (6-mer frequency, TF over GST control) in the assay with ERG; 1.26 fold enrichment (6-mer frequency, TF over GST control) in the assay with ELF1; 1.23 fold enrichment (6-mer frequency, TF over GST control) with EHF. The binding signal with SPI1 is 1.22 fold enrichment (6-mer frequency, TF over GST control); with SPIB it was 1.29 fold enrichment (6-mer frequency, TF over GST control); with ELK3, 1.43 fold enrichment (6-mer frequency, TF over GST control).

Consider TTATCA, for which the binding signal is 1.16 fold enrichment (6-mer frequency, TF over GST control) with FLI1; 1.15 fold enrichment (6-mer frequency, TF over GST control) with ELK1; 1.05 fold enrichment (6-mer frequency, TF over GST control) with GABPA; 1.06 fold enrichment (6-mer frequency, TF over GST control) with ERG; 1.15 fold enrichment (6-mer frequency, TF over GST control) with ELF1; 1.02 fold enrichment (6-mer frequency, TF over GST control) with EHF. Moreover, the binding signal with SPI1 is 1.09 fold enrichment (6-mer frequency, TF over GST control); with SPIB it was 1.1 fold enrichment (6-mer frequency, TF over GST control); with ELK3, 1.17 fold enrichment (6-mer frequency, TF over GST control).

CATCAC: the binding signal with FLI1 is 1.1 fold enrichment (6-mer frequency, TF over GST control); with ELK1, 1.1 fold enrichment (6-mer frequency, TF over GST control); in the assay with GABPA, 1.18 fold enrichment (6-mer frequency, TF over GST control); with ERG it was 1.15 fold enrichment (6-mer frequency, TF over GST control); with ELF1 it was 1.19 fold enrichment (6-mer frequency, TF over GST control); in the assay with EHF, 1.13 fold enrichment (6-mer frequency, TF over GST control). The binding signal in the assay with SPI1 is 1.11 fold enrichment (6-mer frequency, TF over GST control); in the assay with SPIB it was 1.11 fold enrichment (6-mer frequency, TF over GST control); with ELK3 it was 1.05 fold enrichment (6-mer frequency, TF over GST control).

In the case of GGTCCC, the binding signal in the assay with FLI1 was 1.13 fold enrichment (6-mer frequency, TF over GST control); in the assay with ELK1, 1.21 fold enrichment (6-mer frequency, TF over GST control); in the assay with GABPA, 1.16 fold enrichment (6-mer frequency, TF over GST control); with ERG it was 1.21 fold enrichment (6-mer frequency, TF over GST control); in the assay with ELF1, 1.17 fold enrichment (6-mer frequency, TF over GST control); with EHF it was 1.19 fold enrichment (6-mer frequency, TF over GST control). Further, the binding signal in the assay with SPI1 was 1.1 fold enrichment (6-mer frequency, TF over GST control); with SPIB, 1.31 fold enrichment (6-mer frequency, TF over GST control); with ELK3, 1.16 fold enrichment (6-mer frequency, TF over GST control).
